Reference: the antibiotic and cytotoxicity screens of Wong et al. (2023)
Among all 39,000 compounds or so, about 1,500 (3.8%) were called active. This is one part of a sample in which actives are shown more often than they occur.

The compounds below were run on HSkMC (human skeletal muscle cells) (assay: cytotoxicity call (relative viability < 0.9)). Conditions: 10 µM.
`COc1ccc(NC(=O)N(C)C[C@@H]2OCCCC[C@H](C)Oc3ccc(NC(=O)CCC(F)(F)F)cc3C(=O)N([C@@H](C)CO)C[C@@H]2C)cc1` was tested, and the cytotoxicity call was “inactive”. `COc1ccc(NC(=O)Nc2ccc3c(c2)C(=O)N([C@@H](C)CO)C[C@@H](C)[C@H](CN(C)S(=O)(=O)c2ccc(F)cc2)OCCCC[C@@H](C)O3)cc1` was tested, and the cytotoxicity call was “inactive”. `CC(C)(C)CC(C)(C)c1cc(Cc2cc(C(C)(C)CC(C)(C)C)cc(-n3nc4ccccc4n3)c2O)c(O)c(-n2nc3ccccc3n2)c1` [listing 2 of 2 here] was tested, and the cytotoxicity call was “inactive”. For `C[C@H](CO)N1C[C@H](C)[C@@H](CN(C)Cc2ccc(-c3ccccc3)cc2)Oc2ccc(NC(=O)Cc3cn(C)c4ccccc34)cc2C1=O`, the cytotoxicity call was “inactive”. `CC(C)(C)CC(C)(C)c1cc(Cc2cc(C(C)(C)CC(C)(C)C)cc(-n3nc4ccccc4n3)c2O)c(O)c(-n2nc3ccccc3n2)c1` [listing 1 of 2 here] was tested, and the cytotoxicity call was “inactive”. In the case of `CN(C)CC#Cc1ccc([C@H]2[C@@H](CO)N3CCCCN(C(=O)CN(C)C)C[C@H]23)cc1`, the cytotoxicity call is reported as “inactive”. `O=C(C[C@H]1C[C@H]2c3cc(NC(=O)c4ccc5c(c4)OCO5)ccc3O[C@H]2[C@@H](CO)O1)NCc1ccc(Oc2ccccc2)cc1` was tested, and the cytotoxicity call was “inactive”. For `C[C@H]1CN([C@@H](C)CO)C(=O)Cc2cc(NC(=O)Nc3ccc(F)cc3)ccc2O[C@@H]1CN(C)Cc1ccc(Oc2ccccc2)cc1`, the cytotoxicity call was “inactive”. `C[C@@H]1CN([C@H](C)CO)C(=O)Cc2cc(NS(=O)(=O)c3ccccc3)ccc2O[C@H]1CN(C)Cc1ccc(-c2ccccc2)cc1` was tested, and the cytotoxicity call was “active”. For `CC(C)NC(=O)Nc1ccc2c(c1)CC(=O)N([C@H](C)CO)C[C@@H](C)[C@H](CN(C)C(=O)Nc1ccc3c(c1)OCO3)O2`, the cytotoxicity call was “inactive”. For `C[C@@H]1CN([C@@H](C)CO)C(=O)c2cccc(NC(=O)Nc3ccc4c(c3)OCO4)c2O[C@@H]1CN(C)Cc1ccc(Cl)c(Cl)c1`, the cytotoxicity call was “inactive”. For `C[C@H](CO)N1C[C@H](C)[C@@H](CN(C)C(=O)Cc2ccncc2)Oc2ncc(C#CC3(O)CCCC3)cc2C1=O`, the cytotoxicity call was “inactive”. `COCCOC(=O)N1C(=O)[C@@]2(c3cc(C#Cc4ccc(OC)cc4)ccc31)[C@H](c1ccccc1OCCO)N1[C@H](c3ccccc3)[C@H](c3ccccc3)OC(=O)[C@H]1[C@@H]2C(=O)N1CCN(c2ncccn2)CC1` was tested, and the cytotoxicity call was “inactive”. With `COc1cc2ncnc(Nc3ccc(F)c(Cl)c3)c2cc1OCCCN1CCOCC1` the cytotoxicity call was “inactive”. `Cc1ccc(S(=O)(=O)N(C)C[C@@H]2Oc3ccc(NS(=O)(=O)c4cccs4)cc3C(=O)N([C@@H](C)CO)C[C@@H]2C)cc1` was tested, and the cytotoxicity call was “inactive”. For `C[C@@H]1CN([C@@H](C)CO)C(=O)c2cc(NC(=O)Nc3ccc(F)cc3)ccc2O[C@H]1CN(C)Cc1ccc(-c2ccccc2)cc1`, the cytotoxicity call was “active”. `COc1ccccc1C#Cc1ccc2c(c1)O[C@@H](CN(C)Cc1cccnc1)[C@@H](C)CN([C@H](C)CO)S2(=O)=O` was tested, and the cytotoxicity call was “inactive”. With `C[C@@H]1CN([C@H](C)CO)C(=O)c2cc(NS(=O)(=O)c3cccs3)ccc2O[C@@H]1CN(C)S(=O)(=O)c1ccc(F)cc1` the cytotoxicity call was “inactive”. `CO[C@H]1CN(C)C(=O)c2cc(NC(=O)c3ccccc3)ccc2OC[C@H](C)N(C(=O)CN(C)C)C[C@@H]1C` was tested, and the cytotoxicity call was “inactive”. In the case of `COc1cccc(S(=O)(=O)N[C@H]2CC[C@H](CCn3cc(-c4ccccc4OC)nn3)O[C@H]2CO)c1`, the cytotoxicity call is reported as “inactive”. In the case of `Cc1noc(C)c1NC(=O)N(C)C[C@H]1Oc2ccc(NC(=O)Nc3ccc(C(F)(F)F)cc3)cc2C(=O)N([C@H](C)CO)C[C@@H]1C`, the cytotoxicity call is reported as “inactive”. For `Cc1ccc(S(=O)(=O)Nc2ccc3c(c2)C(=O)N([C@@H](C)CO)C[C@H](C)[C@@H](CN(C)Cc2ccc(Cl)c(Cl)c2)O3)cc1`, the cytotoxicity call was “active”. In the case of `C[C@@H]1CN([C@@H](C)CO)C(=O)c2cc(NC(=O)Nc3ccc(C(F)(F)F)cc3)ccc2O[C@@H](C)CCCCO[C@@H]1CN(C)C(=O)Nc1cccc2ccccc12`, the cytotoxicity call is reported as “active”. `COCC(=O)Nc1ccc2c(c1)OC[C@@H](C)N(Cc1ccccc1OC)C[C@@H](C)[C@@H](OC)CN(C)C2=O` was tested, and the cytotoxicity call was “inactive”. In the case of `Cc1noc(C)c1S(=O)(=O)N(C)C[C@H]1Oc2ccc(NS(=O)(=O)c3ccccc3)cc2C(=O)N([C@@H](C)CO)C[C@H]1C`, the cytotoxicity call is reported as “inactive”. `CCS(=O)(=O)Nc1ccc2c(c1)C(=O)N(C)[C@H]1CC[C@@H](CC(=O)NCCCN3CCOCC3)O[C@H]1CO2` was tested, and the cytotoxicity call was “inactive”. For `COc1cc(OC)cc(C(=O)Nc2nc(-c3ccc4c(c3)CCN4C(=O)CN3CCOCC3)cs2)c1`, the cytotoxicity call was “inactive”. With `Cc1noc(C)c1NC(=O)Nc1cccc2c1O[C@@H](CN(C)C(=O)NC(C)C)[C@H](C)CN([C@@H](C)CO)C2=O` the cytotoxicity call was “inactive”. For `C[C@@H]1CN([C@H](C)CO)C(=O)c2cc(NS(=O)(=O)c3cccs3)ccc2O[C@@H](C)CCCCO[C@@H]1CN(C)S(C)(=O)=O`, the cytotoxicity call was “inactive”. With `COC[C@@H]1CNN1C(=O)c1cc(C)oc1C` the cytotoxicity call was “inactive”. `CC(C)CC(=O)Nc1cncc(-c2ccc3[nH]nc(-c4nc5cncc(-c6cccc(F)c6)c5[nH]4)c3c2)c1` was tested, and the cytotoxicity call was “active”. With `C[C@H]1CCCCO[C@H](CN(C)Cc2ccc(C(F)(F)F)cc2)[C@@H](C)CN([C@@H](C)CO)C(=O)c2cc(NS(=O)(=O)c3ccc(F)cc3)ccc2O1` the cytotoxicity call was “inactive”. In the case of `CC(C)NC(=O)N(C)C[C@H]1OCc2cn(nn2)CCCC(=O)N([C@H](C)CO)C[C@H]1C`, the cytotoxicity call is reported as “inactive”. With `CCOC(=O)[C@@](C)(N)Cc1ccc(O)c(O)c1` the cytotoxicity call was “active”. `C[C@H]1CCCCO[C@H](CN(C)Cc2ccc(Cl)c(Cl)c2)[C@@H](C)CN([C@@H](C)CO)C(=O)c2cc(NS(=O)(=O)c3ccccc3)ccc2O1` was tested, and the cytotoxicity call was “inactive”. For `C[C@@H]1CCCCO[C@H](CN(C)C(=O)Nc2ccc(C(F)(F)F)cc2)[C@H](C)CN([C@@H](C)CO)C(=O)c2cc(NS(=O)(=O)c3ccc(Cl)cc3)ccc2O1`, the cytotoxicity call was “inactive”. With `Cc1noc(C)c1S(=O)(=O)Nc1ccc2c(c1)C(=O)N([C@@H](C)CO)C[C@@H](C)[C@@H](CN(C)C(=O)Nc1cccc3ccccc13)OCCCC[C@H](C)O2` the cytotoxicity call was “inactive”.
